Source: PubChem (National Center for Advancing Translational Sciences (NCATS))
The list is not random: actives were taken first. Their share in the collection is about 4.2%.
Sfp inh: blocks B. subtilis Sfp PPTase activity; Q9F4F7; Biochemical Sfp PPTase activity, qHTS; Potency, µM, most hits filed as inhibitors; 3.5% of 310,000 active; AID 1490;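 further: the enzyme is Sfp with the accession as filed and its product quenches rhodamine fluorescence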
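Reaction rates are the 30-min fluorescence difference (ex 525, em 598 nm) in wells containing 15 nM Sfp, 5 uM rhodamine-CoA and 12.5 uM BHQ-2-YbbR at pH 7.6 with 10 mM MgCl2.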
PLK1 PBD inh: blocks phosphopeptide binding to human PLK1 polo-box domain; P53350; Plk1 PBD binding of FITC phosphopeptide, fluorescence polarization; Potency, µM, usual class: inhibitors; 2.8% of 360,000 active; further: series mostly up to about 57 µM; nearly all actives have a fitted effect of over 65% in size
Target sequence (P53350 whole entry, looked up, the tested form may be a part): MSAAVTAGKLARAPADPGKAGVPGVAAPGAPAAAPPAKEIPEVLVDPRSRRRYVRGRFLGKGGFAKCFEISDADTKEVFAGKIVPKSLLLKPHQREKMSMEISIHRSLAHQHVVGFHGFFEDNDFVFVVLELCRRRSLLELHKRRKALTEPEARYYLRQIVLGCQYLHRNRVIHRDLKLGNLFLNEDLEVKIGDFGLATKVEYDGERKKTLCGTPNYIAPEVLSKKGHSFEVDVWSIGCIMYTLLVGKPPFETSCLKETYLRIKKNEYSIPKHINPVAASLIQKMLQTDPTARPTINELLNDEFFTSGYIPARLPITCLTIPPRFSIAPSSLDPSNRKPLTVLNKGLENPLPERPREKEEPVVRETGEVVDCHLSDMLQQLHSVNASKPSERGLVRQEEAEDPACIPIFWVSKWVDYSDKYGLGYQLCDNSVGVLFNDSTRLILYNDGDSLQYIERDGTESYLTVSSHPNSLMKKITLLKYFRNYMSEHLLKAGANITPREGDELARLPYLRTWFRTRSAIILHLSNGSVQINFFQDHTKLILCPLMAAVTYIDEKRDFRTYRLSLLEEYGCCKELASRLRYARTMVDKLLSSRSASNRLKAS
12-LOX inh: ALOX12 (human) lipoxygenase inhibition; purified 12hLO, xylenol orange hydroperoxide absorbance; 1.1% of 580,000 active; AID 1671190; Potency, µM (top dose mostly 108 µM), hits mostly inhibitors; P18054
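Hydroperoxide product was detected by ferrous iron/xylenol orange as the 573 to 405 nm absorbance ratio. Arachidonic acid at 40 uM (final) was turned over for 30 min at room temperature by 150 nM human 12hLO, pH 7.0 Hepes buffer, after 15 min compound preincubation.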
VDR inh: vitamin D3 receptor (human) inhibition | P11473 | VDR-SRC2-3 peptide fluorescence polarization, 2 h | Potency, µM, actives largely listed as inhibitors | 0.93% of 400,000 active | AID 504847
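Fluorescence polarization assay of small-molecule disruption of VDR binding to coregulator peptide SRC2-3. Compounds and controls pin-transferred, then read after 2 h incubation at ambient room temperature.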
Hits are given with their value; - = inactive; ? = inconclusive; . = not tested or not shown; ! = repeats disagree; [ ] = dose if it differs, or a comment. The call rests on the fitted dose curve; in most records, active means well fitted curve in the direction sought with a large enough effect; inconclusive means small, poorly fitted or top-dose-only effect, or another doubt; inactive means no such curve, though single readings can be large; an effect the other way counts as inactive or inconclusive.

SMILES	Sfp inh	PLK1 PBD inh	12-LOX inh	VDR inh
c1ccc(OCc2nnc3sc(C4COc5ccccc5O4)nn23)cc1 (stereo not given)	25µM	24µM	-	71µM
Cc1cccc(CNc2nc(-c3ccc4c(c3)OCO4)nc3ccccc23)c1	?	.	40µM	-
CCOC(=O)CSc1nnc(NC(=O)CN2CCCCC2)s1	-	27µM	6.3µM	-
COCCCNC(=O)c1ccc(N2CCCC2)c(NS(=O)(=O)c2ccc(C)cc2)c1	?	-	?	-
Cc1ccc(S(=O)(=O)NCCCC(=O)N2CCC(C)CC2)cc1	-	-	-	-
O=C(NC1CCCCC1)c1sc(=S)n2c1[nH]c(=O)c1ccccc12	-	24µM	?	?
O=C(NCCCN1CCOCC1)c1cc2cc(Br)ccc2oc1=O	-	-	-	-
O=c1[nH]cnc2c1sc(=S)n2-c1ccccc1	18µM	7.5µM	?	?
CCn1ncc(C2=NOC(C(=O)Nc3cccc(O)c3)C2)c1C (stereo not given)	-	-	-	-
CCc1ccc(C2CC(=O)NC(NC(=O)c3ccc(C(C)(C)C)cc3)=N2)cc1 (stereo not given)	.	.	-	-
Cc1nn(-c2ccccn2)c(C)c1[C@@H]1C=C[C@@H](NC(=O)c2ccco2)C1	.	.	-	.
Cc1cnc(SCCN2CCOCC2)nc1C1CCCN(C(=O)c2cccc3c(C)c(C)[nH]c23)C1 (stereo not given)	.	.	-	.
Cc1ccc(C(=O)NNC(=S)NC(=O)c2ccc(Cl)cc2)cc1	-	-	?	-
O=C(Nc1ccccc1)c1ccc[nH]1	-	19µM	-	?
COc1cccc(-c2cncnc2Nc2ccccc2)c1	-	.	39.8µM	39.8µM
COc1ccc(N2C(=O)c3ccccc3C2O)cc1 (stereo not given)	-	-	-	-
CN(C)CCCNS(=O)(=O)c1ccc(N2CCN(Cc3ccc4c(c3)OCO4)CC2)c([N+](=O)[O-])c1	71µM	-	2.8µM	-
CCOC(=O)CCCc1c[nH]c2ccccc12	-	-	-	-
CCc1cccc(CC)c1NC(=O)CSc1nnc(C2CC2)n1N	.	-	-	-
CCCNC(=O)c1ccc(N2CCC3(CC2)CC(c2ccccc2)=NO3)c(NC(=O)c2ccccc2)c1	56µM	-	-	-
COc1cccc(O)c1CN1CCCC(C(=O)c2cccc(C(F)(F)F)c2)C1 (stereo not given)	71µM	-	-	-
C#CCOc1c(/C=C\c2nc(O)c([N+](=O)[O-])c(=O)[nH]2)cc(Br)cc1OC	-	-	-	22µM
COc1ccc(CCNC(=S)Nc2cc(C)cc(C)c2)cc1	-	-	?	-
Cc1ccc2nc(-c3ccc(NC(=S)NC4CC(C)(C)NC(C)(C)C4)cc3)sc2c1	45µM	-	?	-
CCc1ccc(C(=O)NC(=S)Nc2ccc(N3CCOCC3)cc2)cc1	-	-	22µM	-
SMILES	Sfp inh	PLK1 PBD inh	12-LOX inh	VDR inh
COc1ccc(C)cc1NC(=O)c1cccc(C(=O)Nc2cc(C)ccc2OC)n1	?	-	-	-
Cc1ccc(-n2nc(C(C)(C)C)cc2NC(=O)Nc2ccc(OCCN3CCOCC3)c3ccccc23)cc1	.	.	-[22.9 µM]	.
CN(CC#CC1(O)c2ccccc2-c2ccccc21)Cc1ccccc1	45µM	-	-	-
C[C@H]1CN([C@@H](C)CO)C(=O)CCCn2nncc2CO[C@@H]1CN(C)Cc1cccc(O)c1	.	-	-	.
COc1cc(OC)c2ccc(=O)oc2c1C(CC(=O)N1CCCCC1)c1ccc2c(c1)OCO2 (stereo not given)	-	.	.	-
NC(=O)CSc1ccc2c(c1)OCCCO2	.	.	-	.
COc1ccc(/C=C/C2=NC(=C\N(C)C)/C(=O)O2)cc1	79µM	-	-	-
COc1ccc2nc(C)cc(NCc3cccc(C(F)(F)F)c3)c2c1	-	-	?	-
Fc1ccc(N/N=C/c2cccc(Br)c2)c(F)c1	.	.	16µM	.
O=C(O)c1[nH]c2ccccc2c1C(c1c(F)cccc1Cl)c1c(C(=O)O)[nH]c2ccccc12	-	?	-	?
Oc1c(Cl)cc(Cl)cc1C=Nc1ccc(N2CCOCC2)cc1	-	-	-	45µM
CCN(Cc1ccccc1)c1ccc(/C=N/NS(=O)(=O)c2ccc(C)c([N+](=O)[O-])c2)cc1	?	23.8µM	?	?
N#Cc1cccc(-c2nc(NCc3ccccc3)c3ccccc3n2)c1	-	.	?	45µM
CC(Oc1ccc(-c2ccc(C#N)cc2)cc1)c1ccc(F)cc1 (stereo not given)	.	.	-	.
Cc1ccc(NC(=S)N2CCOCC2)cc1	-	-	-	-
C=CCOC(=O)Nc1c(C(=O)OC)[nH]c2ccccc12	-	-	-	-
Cc1sc(-n2c(C)cc(/C=N/n3cnnc3)c2C)c(C#N)c1C	20µM	17µM	-	?
COc1ccc(C(=O)NCc2nnc(SCC(=O)Nc3nc4ccccc4s3)o2)cc1	-	-	-	-
COc1cc(/C=C2/SC(=O)N(Cc3ccccc3Cl)C2=O)ccc1OCc1ccncc1	-	-	-	89µM
CC1CCCCN1C(=O)CSc1n[nH]c(-c2ccccc2)n1 (stereo not given)	.	.	-	-
c1ccc(CNc2nc3ccccc3n2CCN2CCOCC2)nc1	89µM	-	-	-
COC(=O)C1CCC(=S)N1C(=O)c1ccccc1 (stereo not given)	?	-	8.91µM	?
Cc1cc(Cl)ccc1OCCCc1n[nH]c(=S)n1C	.	.	22µM	.
Cc1cc(O)c(/C=N/Nc2ccc(F)cc2)c(=O)o1	79µM	-	?	-
S=C(NCCc1ccccc1)Nc1ccc(Br)cc1	-	-	35µM	-
SMILES	Sfp inh	PLK1 PBD inh	12-LOX inh	VDR inh
O=C(O)c1ccccc1-c1c2ccc(=O)cc-2oc2cc(O)ccc12	-	.	.	-
CSCSC1=C(C#N)C(c2ccc(Cl)cc2)C(C(C)=O)=C(C)N1 (stereo not given)	10µM	.	.	.
CC(=O)N1CCC(Oc2ccc(Cl)cc2C(=O)N(C)Cc2nccn2C)CC1	.	.	-	.
CCc1ccc(-c2nc(CS(=O)CC(=O)NCCc3ccccc3)c(C)o2)cc1 (stereo not given)	-	?	-	-
O=C(O)CNC(=O)Cn1nc2c(cc1=O)CCCCC2	.	.	-	.
O=C(CC1SC2=NCCN2C1=O)Nc1ccc(Cl)cc1 (stereo not given)	-	-	-	-
COc1ccc(CC(=S)N2CCOCC2)cc1OC	-	-	-	-
CN(C)/N=C/c1ccc([N+](=O)[O-])cc1[N+](=O)[O-]	56µM	-	-	-
CCN(CC(=O)Nc1ccccc1C(F)(F)F)C(=O)c1oc2ccc(OC)cc2c1C	.	-	-	-
CCOc1ccc(NC(=S)Nc2ccc(Br)cc2Cl)cc1	39.8µM	-	?	-
O=C(CSc1nnc(SCc2cccc3ccccc23)s1)c1ccc2c(c1)OCO2	-	-	-	-
CCn1c(=O)c2cc(C(=O)NCCc3cccc(C)c3)sc2c2ccccc21	.	.	-	-
COc1cccc(NC(=O)N2CCN(c3cccc(C)c3)C(C)C2)c1 (stereo not given)	-	-	-	-
COc1ccc2nc(NC(=O)c3nc(S(=O)(=O)Cc4ccccc4)ncc3Cl)sc2c1	.	.	-	-
CC1=C(/C=C/C(C)=C/C=C/C(C)=C/C(=O)Nc2ccc(O)cc2)C(C)(C)CCC1	-	-	?	-
